In the supplement of paper PMC6555819:

tested on: VDR:RXRa (NR concentration 270 nM, RXRa partner concentration 90 nM); assay: PBM binding z-score (relative to random genomic background probes); higher = stronger binding; sequences stand for … in GC…GCGATTGACAGCGTAGAATGAAGG
Protocol: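 Protein-binding microarray (Agilent 4x180K custom design, double-stranded 60-nt probes: 5' GC cap, 34-nt variable region, 24-nt constant primer region; full probe sequence given). Purified or IVT nuclear receptor:RXRα heterodimers (3:1 NR:RXRα, mostly 270:90 nM) or homodimers were incubated for 1 h in PBS with 2% milk and no ligand, then detected with Alexa488 antibodies. Fluorescence from o1-orientation probes (~5 replicates averaged) was converted to z-scores against 500 random hg19 background probes. Variable regions are seed direct-repeat (DR0–DR5) sites, all their single-nucleotide variants and half-site ablations.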

Sequence | PBM binding z-score
GTACCAAGGTGAACAGGTCGTTGATGAGTAGGCG | 1.15
CCTCGGAGGACAGAAGGTCATAGCTGTCCGCTTT | 2.69
AATACAGGGTCATCGTAGGCCAAAGTACGCACAG | 5.62
CGAACTAGGTCATCCAGGACAGTTAATACATTGA | 4.42
TCTTGTAGATCAATTGAGGTTAAGAAAGTGCGCT | 1.86
TCGAGTAGGTTACTCGGGGCATTCAGCCAACATA | 3.33
TATACAGGGTCCAAGGCCAGAGTACGAATGTCGA | 0.821
ATATGTAGGTTAGATCCGGGTCATTCAGGCTATG | 3.5
ACTAGCAGGCCAACTTTGGGTCACTCAAACAAAG | 0.536
TCTAGCGGGCCAGAGGGTCACTCAAGAGGTACGG | 1.29
CAAACTAGATCACAGAGGTCAAAGTCCGTGCGTA | 5.7
CAAACTTGGTCAAAGGTCAAAGTCGAGCCAACCA | 5.59
CCAGACAGGTGAAAGGTAACTTAGTCTGGTACGC | 0.744
TAGCCTAGGTCATGCGGGCCAGTATTGTGTCGGC | 2.92
ATCTCTAGCTAAGACTCAGTTCAGTGAAGAACGC | 0.552
GCTTGGAGGACAAGGTCAGAGCTTTGTCCGTAGA | 1.41
CCGACTGGGGCAAGGTTTCCATAACGCACAGCCA | -0.502
AGAACGACGGCAATGAGTTGATAGCACGGGTGGC | -0.0161
CCTACTGGGCCATCAGGTCCTTGATATCAACGTT | -0.0448
ACCTACGGGTCAACGAGGTTATAGCACGCGTATA | 7.64

Sequence | PBM binding z-score
TGAATGAGGTTATAAGAGCAGGGAACGTTGCAAA | 0.901
ACTATGAGTTGAGACGAGGGCAACCGATAGGTTG | 1.9
GGAACGAGGGCAAAGTTGATTGCATCTGTCGACG | 1.34
CATACAGGGTCAGCTAGGCCAGAATAGGGACGGC | 3.8
TCGAGTAGGTTAGTCGAGGCATTCAGCCAACATA | -0.258
GGAACGAAGGCAAGTTGATAGCAGAGTTTGATGG | -0.696
CCTAGCTGGTCAAGGTCACACACGCTATAGGTAC | 3.75
CCTAGCATGCCAGGGTCACTCAAGCATTTCGCTT | 2.59
ACAGAAAGGTGATGAAGGTAACTCAGGCTATCAT | 1.2
TCTAGTTGGTCACGGAGGTCACACATGACGGGTA | 5.83
CCTAGTTGGCCAGGAGGTCACACACCGGATATGA | 3.63
ACTATTAGTTGACTTAGAGCAACCGATACGACGC | -0.14
CGAACTAGGTCAGAACAGGACAGGGAAGGATGAT | 0.511
ACAGACAGGTGATGAAGGTAACCCAGGCTATCAT | -0.00497
CTCGAAAGGTCGGTTGAGGTGAATATACGGATAA | 2.79
TCATCTAGGTAAACAGGTGAAAGTCCGTAAGTTA | 0.914
TCTAGTTGGTCAAAGGACACACACTCGAAATGCG | 1.05
CTCGAAAGGTCGGTTGAGCTGAGTATACGGATAA | 0.528
TCTTGTAGATCAATAGAGGTTAATAAAGTGCGCT | 1.84
CGTCCAAGGTCCAGGTCAGTGAAAGAGACTCGAA | 0.373
